# Data from PubChem BioAssay (NCATS).
# Values joined by “and” are separate entries in the source; they are usually repeats but may differ in a detail not shown here. Identical values can stand only once. Records with an inconclusive call do not appear. A call without a number means that no potency is given here. Active and inactive are the calls of the source. Unless noted, calls come from the whole dose curve; as a rule, active = well fitted curve in the direction sought with a large enough effect; inconclusive = small, poorly fitted or top-dose-only effect, or another doubt; inactive = no such curve, though single readings can be large; an effect the other way counts as inactive or inconclusive.
# Experiments:
# [1] = Cell Viability - LYMP2-017 (AID 972); settings: LYMP2-017 lymphoblastoid cell viability; series mostly up to 92.2 µM; note: nearly all actives have a fitted effect of over 55% in size
# Summary of the method: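 In this qHTS format, lymphoblastoid cells in complete medium receive test compound for a day at 37 C before ATP content is quantified by luciferase luminescence. Reported AC50 figures come from standard Hill-equation curve fitting.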
# [2] = Cell Viability - LYMP2-019 (AID 973); settings: LYMP2-019 lymphoblastoid cell line viability; series mostly up to 92.2 µM; note: nearly all actives have a fitted effect of over 55% in size
# Summary of the method: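 AC50 values come from Hill-equation modelling of qHTS concentration-response curves, where viability is measured as luciferase-based ATP luminescence in the lymphoblastoid line after 24 hr compound exposure in complete culture medium.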
# [3] = Cell Viability - LYMP2-021 (AID 974); settings: LYMP2-021 lymphoblastoid cells viability; series mostly up to 92.2 µM;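 note: compound exposure lasts 24 hours at 37 °C; nearly all actives have a fitted effect of over 55% in size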
# Summary of the method: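 In qHTS format, compounds are tested against 2500 lymphoblastoid cells per well for 24 h; viable cell number is inferred from ATP-driven luciferase light, and Hill-equation fitting yields AC50 values.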
# [4] = Cell Viability - LYMP2-023 (AID 975); settings: LYMP2-023 lymphoblastoid cell viability; series mostly up to 92.2 µM;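 note: cellular ATP measured by luciferase luminescence as viability proxy; nearly all actives have a fitted effect of over 55% in size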
# Summary of the method: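 In this qHTS, ATP-based luciferase luminescence (CellTiter-Glo) is quantified in human lymphoblastoid cells after 24 hr compound treatment at 37 C; tetraoctylammonium bromide serves as positive control. Concentration-response curves are Hill-fitted to give AC50.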
# [5] = Cell Viability - LYMP2-025 (AID 976); settings: LYMP2-025 lymphoblastoid cell viability; series mostly up to 92.2 µM
# Summary of the method: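 Luminescent ATP readout after 24 hr treatment of a human lymphoblastoid line (LYMP2-025, 2500 cells/well, 37 C). Reagent developed 30 min at room temperature; AC50 fitted with the Hill equation.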
# [6] = Cell Viability - LYMP2-002 (AID 977); settings: LYMP2-002 lymphoblastoid cell viability, qHTS; series mostly up to 92.2 µM;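 note: compound exposure lasted 24 h at 37 °C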
# Summary of the method: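 Human lymphoblastoid cells, 2500/well, complete medium; 5 h 37 C settle; compound 24 h 37 C; CellTiter-Glo, 30 min RT; luminescence. Decrease in ATP = cytotoxicity; AC50 via Hill equation.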
# [7] = Cell Viability - LYMP2-006 (AID 978); settings: LYMP2-006 lymphoblastoid cell viability, qHTS; series mostly up to 92.2 µM; note: nearly all actives have a fitted effect of over 60% in size
# Summary of the method: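 Concentration-dependent loss of intracellular ATP in a human lymphoblastoid line after 24 hr treatment at 37 C was measured by CellTiter-Glo luminescence, with AC50 values obtained from standard Hill-equation modelling.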
# [8] = Cell Viability - LYMP2-007 (AID 979); settings: LYMP2-007 lymphoblastoid cell viability; series mostly up to 92.2 µM;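 note: cells exposed to compound for 24 h before reading; nearly all actives have a fitted effect of over 60% in size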
# Summary of the method: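 Measured via luciferase-based ATP quantitation: lymphoblastoid cells, 24 hr compound exposure at 37 C, AC50 from Hill fits.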
# [9] = Cell Viability - LYMP2-008 (AID 980); settings: LYMP2-008 lymphoblastoid cell viability, qHTS; series mostly up to 92.2 µM; note: nearly all actives have a fitted effect of over 60% in size
# Summary of the method: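 Measured: ATP-dependent luminescence, proportional to viable cell number, in human lymphoblastoid cells treated 24 hr with compound in complete culture medium. Values are AC50s from Hill-equation modelling of qHTS titrations.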
# [10] = Cell Viability - LYMP2-014 (AID 983); settings: LYMP2-014 lymphoblastoid cells, viability qHTS; series mostly up to 92.2 µM; note: nearly all actives have a fitted effect of over 50% in size
# Summary of the method: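 Quantitative HTS in lymphoblastoid cells: 24 hr compound exposure, then CellTiter-Glo ATP luminescence. Positive control was tetraoctylammonium bromide, 6.4pM to 92 uM.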
# [11] = Cell Viability - LYMP2-016 (AID 984); settings: LYMP2-016 lymphoblastoid cell viability, qHTS; series mostly up to 92.2 µM; note: nearly all actives have a fitted effect of over 55% in size
# Summary of the method: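 Acute toxicity in a Coriell human lymphoblastoid line is scored as loss of intracellular ATP over 24 h of treatment in complete medium. CellTiter-Glo signal is fitted across concentrations with the Hill equation to give AC50.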
# [12] = Cell Viability - LYMP2-018 (AID 985); settings: LYMP2-018 lymphoblastoid cells, viability (qHTS); series mostly up to 92.2 µM; note: nearly all actives have a fitted effect of over 50% in size
# Summary of the method: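 In this qHTS viability assay, cells are treated for 24 hr and cellular ATP is quantified by luciferase-based luminescence, with tetraoctylammonium bromide as positive control.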
# [13] = Cell Viability - LYMP2-020 (AID 986); settings: series mostly up to 92.2 µM; note: nearly all actives have a fitted effect of over 55% in size
# Summary of the method: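 Cells at 2500 per well receive a 24 hr compound exposure at 37 C. Viability is measured as ATP-dependent luciferase luminescence, with AC50 modeled from qHTS concentration-response curves.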
# [14] = Cell Viability - LYMP2-026 (AID 989); settings: LYMP2-026 lymphoblastoid cell viability, qHTS; series mostly up to 92.2 µM; note: nearly all actives have a fitted effect of over 50% in size
# Summary of the method: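 Acute toxicity screen in complete culture medium, with 24 hr compound exposure at 37 C. Viability read as cellular ATP via luciferase reaction, with tetraoctylammonium bromide (6.4pM to 92 uM) as positive control.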
# [15] = Cell Viability - LYMP1-002 - Assay at 40 hr (AID 994); settings: LYMP1-002 lymphoblastoid cell viability; series mostly up to 92.2 µM; note: nearly all actives have a fitted effect of over 60% in size
# Summary of the method: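 Concentration-dependent ATP loss after 40 hr treatment at 37 C defined toxicity; AC50 values were obtained by fitting the standard Hill equation.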
# [16] = qHTS Assay for Identification of Small Molecule Inducers of Hypoxia Response (AID 2120; active = well fitted curve in the direction sought with a large enough effect in the signal ratio, with a control signal flat, not every such curve was filed as active; the % refers to the signal ratio); settings: hypoxia response reporter cells, beta-lactamase ratio readout; series mostly up to 104 µM
# Summary of the method: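 HRE-bla ME-180, 2500 cells/well, 0.5% dialyzed FBS medium; cpd titration, 17 h 37 degrees C; CCF4 2.5 h RT; Ex 405, Em 460/530 ratio -> %Activity, AC50.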
# [17] = molecular target: Glucocorticoid receptor (Homo sapiens) (UniProt P04150); assay: qHTS assay for small molecule agonists of glucocorticoid receptor signaling (AID 588532; active = well fitted curve in the direction sought with a large enough effect in the signal ratio, with a control signal flat; the % refers to the signal ratio); settings: HeLa MMTV-bla, beta-lactamase ratio, agonist, 18 h; stronger effect = higher value; percent of dexamethasone control, DMSO zero
# Chain of Glucocorticoid receptor (Homo sapiens) (P04150 whole entry, looked up): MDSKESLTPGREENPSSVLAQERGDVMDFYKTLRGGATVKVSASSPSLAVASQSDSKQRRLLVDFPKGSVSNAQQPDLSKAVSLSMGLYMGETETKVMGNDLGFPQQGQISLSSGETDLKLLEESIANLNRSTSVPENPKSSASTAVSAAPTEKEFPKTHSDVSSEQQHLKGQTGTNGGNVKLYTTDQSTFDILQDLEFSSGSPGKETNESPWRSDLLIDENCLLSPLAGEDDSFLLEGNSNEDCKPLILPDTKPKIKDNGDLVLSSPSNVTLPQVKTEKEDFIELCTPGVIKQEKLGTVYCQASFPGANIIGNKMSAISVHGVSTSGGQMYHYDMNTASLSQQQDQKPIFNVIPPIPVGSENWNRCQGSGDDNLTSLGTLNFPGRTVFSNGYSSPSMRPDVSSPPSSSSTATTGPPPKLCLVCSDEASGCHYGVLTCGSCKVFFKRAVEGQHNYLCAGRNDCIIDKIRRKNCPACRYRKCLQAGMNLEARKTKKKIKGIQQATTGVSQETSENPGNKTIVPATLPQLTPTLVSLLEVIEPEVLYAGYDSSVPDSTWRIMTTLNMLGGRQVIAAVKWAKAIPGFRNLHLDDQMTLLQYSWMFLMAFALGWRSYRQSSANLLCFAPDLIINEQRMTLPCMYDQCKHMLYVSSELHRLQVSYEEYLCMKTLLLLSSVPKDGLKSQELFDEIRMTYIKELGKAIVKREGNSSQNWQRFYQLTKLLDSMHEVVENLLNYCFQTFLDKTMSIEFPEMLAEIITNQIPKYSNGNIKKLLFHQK
# Summary of the method: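 HeLa GRE-bla reporter cells; 18 h compound exposure at 37 C; 2 h CCF4 loading at room temperature; fluorescence at 460 and 530 nm; EC50 by Hill equation.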
# [18] = molecular target: Glucocorticoid receptor (Homo sapiens) (UniProt P04150); assay: qHTS assay for small molecule antagonists of glucocorticoid receptor signaling (AID 588533; active = well fitted inhibition curve with a large enough effect in the signal ratio, with a control signal flat, not every such curve was filed as active; the % refers to the signal ratio); settings: HeLa MMTV-bla, GRE beta-lactamase ratio, antagonist mode, 18 h; series mostly up to 76.8 µM
# Summary of the method: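 Antagonist-mode qHTS: compound titrations added to GRE-bla HeLa cells, then dexamethasone 2 nM final; 18 h, 37 C. CCF4 FRET fluorescence normalized to dexamethasone and DMSO; IC50 from Hill fit.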
# [19] = molecular target: Peroxisome proliferator-activated receptor delta (Homo sapiens) (UniProt Q03181); assay: qHTS assay for small molecule agonists of peroxisome proliferator-activated receptor delta signaling (AID 588534; calls by dose curve); settings: HEK293T PPARdelta-UAS-bla, beta-lactamase ratio, 18 h; series mostly up to 76.7 µM
# Chain of Peroxisome proliferator-activated receptor delta (Homo sapiens) (Q03181 whole entry, looked up): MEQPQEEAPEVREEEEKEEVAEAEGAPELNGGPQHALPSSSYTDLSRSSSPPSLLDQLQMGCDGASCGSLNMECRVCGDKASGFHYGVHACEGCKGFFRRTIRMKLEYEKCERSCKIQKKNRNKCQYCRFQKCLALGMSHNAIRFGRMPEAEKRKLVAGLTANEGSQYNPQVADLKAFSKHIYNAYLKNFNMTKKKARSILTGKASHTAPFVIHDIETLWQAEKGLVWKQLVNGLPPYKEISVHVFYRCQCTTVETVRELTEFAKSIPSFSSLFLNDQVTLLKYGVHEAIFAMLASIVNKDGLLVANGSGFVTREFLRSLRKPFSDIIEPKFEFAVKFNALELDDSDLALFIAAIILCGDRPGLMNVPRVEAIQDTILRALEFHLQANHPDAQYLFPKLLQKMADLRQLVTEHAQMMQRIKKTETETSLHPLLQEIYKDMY
# Summary of the method: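 EC50 and efficacy values derive from Hill fits of a concentration series in a beta-lactamase reporter cell assay. Exposure is 18 hrs at 37 C, with CCF4 fluorescence as the readout.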
# [20] = molecular target: Peroxisome proliferator-activated receptor gamma (Homo sapiens) (UniProt P37231); assay: qHTS assay for small molecule antagonists of peroxisome proliferator-activated receptor gamma signaling (AID 588537; active = well fitted inhibition curve with a large enough effect in the signal ratio, with a control signal flat, not every such curve was filed as active; the % refers to the signal ratio;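 note: reporter cells co-stimulated with 50 nM rosiglitazone agonist during compound treatment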); settings: HEK293 PPARg-UAS-bla, beta-lactamase ratio, antagonist mode; series mostly up to 76.8 µM
# Chain of Peroxisome proliferator-activated receptor gamma (Homo sapiens) (P37231 whole entry, looked up): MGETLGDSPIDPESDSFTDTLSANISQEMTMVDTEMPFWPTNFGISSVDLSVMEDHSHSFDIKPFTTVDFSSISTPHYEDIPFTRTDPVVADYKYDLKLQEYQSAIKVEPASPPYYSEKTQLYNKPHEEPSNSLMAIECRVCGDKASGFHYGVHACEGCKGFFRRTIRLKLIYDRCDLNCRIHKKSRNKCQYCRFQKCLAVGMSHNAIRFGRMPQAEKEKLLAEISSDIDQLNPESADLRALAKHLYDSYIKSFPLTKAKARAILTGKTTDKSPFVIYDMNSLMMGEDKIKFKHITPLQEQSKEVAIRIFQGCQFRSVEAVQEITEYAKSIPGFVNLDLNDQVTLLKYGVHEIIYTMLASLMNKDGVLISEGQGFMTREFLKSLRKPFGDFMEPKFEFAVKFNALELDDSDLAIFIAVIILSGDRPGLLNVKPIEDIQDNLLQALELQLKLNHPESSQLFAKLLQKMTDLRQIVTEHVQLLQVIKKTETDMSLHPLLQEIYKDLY
# Summary of the method: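 Read-out: CCF4 fluorescence (ex 405, em 460/530 nm) after 2 h at RT. Cells were HEK293 carrying a UAS-bla reporter and treated 16 h at 37 C with compound plus rosiglitazone (50 nM final). Normalized to rosiglitazone and DMSO.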
# [21] = molecular target: Vitamin D3 receptor (Homo sapiens) (UniProt P11473); assay: qHTS assay for small molecule antagonists of vitamin D receptor signaling (AID 588541; calls by dose curve;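 note: receptor activated by calcitriol during compound treatment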); settings: HEK293T VDR-UAS-bla, beta-lactamase ratio, antagonist mode; series mostly up to 76.7 µM
# Chain of Vitamin D3 receptor (Homo sapiens) (P11473 whole entry, looked up): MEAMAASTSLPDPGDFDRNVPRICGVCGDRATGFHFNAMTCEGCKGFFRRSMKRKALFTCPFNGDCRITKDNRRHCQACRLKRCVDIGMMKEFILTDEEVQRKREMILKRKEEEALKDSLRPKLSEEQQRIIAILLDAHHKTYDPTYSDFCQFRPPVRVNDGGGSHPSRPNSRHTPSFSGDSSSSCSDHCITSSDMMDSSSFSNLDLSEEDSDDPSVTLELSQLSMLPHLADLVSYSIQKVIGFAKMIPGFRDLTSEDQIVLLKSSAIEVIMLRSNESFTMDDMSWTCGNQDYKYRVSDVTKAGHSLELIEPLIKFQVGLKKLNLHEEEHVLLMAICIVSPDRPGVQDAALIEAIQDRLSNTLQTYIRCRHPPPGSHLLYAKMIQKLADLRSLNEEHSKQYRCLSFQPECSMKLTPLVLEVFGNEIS
# Summary of the method: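 VDR-UAS-bla HEK293T cells in 2% charcoal-stripped FBS were stimulated with 1-alpha,25-dihydroxyvitamin D3 (3 nM final) plus compound for 16 h at 37 C. The beta-lactamase CCF4 readout was normalized to 50 nM agonist and DMSO, and Hill fits gave IC50.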
# [22] = molecular target: Vitamin D3 receptor (Homo sapiens) (UniProt P11473); assay: qHTS assay for small molecule agonists of vitamin D receptor signaling (AID 588543; calls by dose curve); settings: HEK293T VDR-UAS-bla, beta-lactamase ratio, 16 h; series mostly up to 76.8 µM
# Summary of the method: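 qHTS in agonist mode: compound titrations stimulate a VDR-driven β-lactamase reporter in HEK293T cells over 16 h at 37 °C. Response normalized to 50 nM 1α,25-dihydroxyvitamin D3 = 100%, DMSO = 0%; Hill fitting gives EC50 and maximal response.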
# [23] = molecular target: Thyroid hormone receptor beta (Homo sapiens) (UniProt P10828); assay: qHTS assay for small molecule agonists of thyroid hormone receptor beta signaling (AID 588545; calls by dose curve); settings: TR-UAS-bla GripTite HEK 293, beta-lactamase ratio, agonist mode, 18 h; series mostly up to 76.7 µM
# Chain of Thyroid hormone receptor beta (Homo sapiens) (P10828 whole entry, looked up): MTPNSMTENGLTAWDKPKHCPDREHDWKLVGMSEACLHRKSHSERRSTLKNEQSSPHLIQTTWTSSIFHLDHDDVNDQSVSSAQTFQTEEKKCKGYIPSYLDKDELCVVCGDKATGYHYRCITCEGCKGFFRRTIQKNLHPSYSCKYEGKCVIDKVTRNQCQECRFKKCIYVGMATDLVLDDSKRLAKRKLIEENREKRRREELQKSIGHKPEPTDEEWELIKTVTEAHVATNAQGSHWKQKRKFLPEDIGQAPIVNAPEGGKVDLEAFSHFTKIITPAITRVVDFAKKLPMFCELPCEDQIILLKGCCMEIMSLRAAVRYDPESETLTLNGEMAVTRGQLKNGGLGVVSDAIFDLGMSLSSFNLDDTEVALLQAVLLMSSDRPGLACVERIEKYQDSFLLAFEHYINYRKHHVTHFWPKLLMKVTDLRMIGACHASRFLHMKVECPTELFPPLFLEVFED
# Summary of the method: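 Stimulation of a TR-driven beta-lactamase reporter was quantified in GripTite HEK 293 cells. Compound series ran for 18 hrs; curves were normalized to T3 and DMSO controls and fitted to yield EC50.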
# [24] = qHTS assay for small molecule antagonists of retinoid X receptor alpha signaling (AID 588546; active = well fitted inhibition curve with a large enough effect in the signal ratio, with a control signal flat, not every such curve was filed as active; the % refers to the signal ratio;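 note: cells stimulated with 9-cis-retinoic acid as agonist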); settings: HEK293T RXRa-UAS-bla, beta-lactamase ratio, antagonist mode; measured here: W530 green channel, cytotoxicity proxy
# Summary of the method: (§1)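 Beta-lactamase reporter inhibition, read as CCF4 fluorescence ratio (ex 405, em 460/530 nm) after 2 h at RT. HEK293T UAS-bla cells, 2500/well, were stimulated with 9-cis-RA at 500 or 100 nM final alongside test compound for 18 h at 37 C.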
# [25] = molecular target: Retinoic acid receptor RXR-alpha (Homo sapiens) (UniProt P19793); assay: as above; settings: HEK293T RXRa-UAS-bla, beta-lactamase ratio, antagonist mode
# Chain of Retinoic acid receptor RXR-alpha (Homo sapiens) (P19793 whole entry, looked up): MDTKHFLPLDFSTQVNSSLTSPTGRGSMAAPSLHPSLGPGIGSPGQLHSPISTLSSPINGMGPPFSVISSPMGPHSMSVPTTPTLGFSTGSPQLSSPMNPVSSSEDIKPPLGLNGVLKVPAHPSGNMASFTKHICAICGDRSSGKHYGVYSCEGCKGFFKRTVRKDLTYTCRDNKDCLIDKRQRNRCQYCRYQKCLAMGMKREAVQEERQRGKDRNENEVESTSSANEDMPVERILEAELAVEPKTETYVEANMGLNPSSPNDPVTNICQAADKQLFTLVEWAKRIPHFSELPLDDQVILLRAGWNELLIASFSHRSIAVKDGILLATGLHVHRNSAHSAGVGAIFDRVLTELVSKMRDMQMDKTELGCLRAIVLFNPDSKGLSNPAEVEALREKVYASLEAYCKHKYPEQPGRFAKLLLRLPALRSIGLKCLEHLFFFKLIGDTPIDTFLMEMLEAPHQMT
# Summary of the method: as §1
# [26] = qHTS assay for small molecule agonists of the antioxidant response element (ARE) signaling pathway (AID 651741; active = well fitted activation curve with a large enough effect in the signal ratio; the % refers to the signal ratio; note: potency is the fitted concentration of half-maximal effect); settings: HepG2 ARE-bla reporter, beta-lactamase FRET ratio, 16 h; series mostly up to 96 µM
# Summary of the method: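 HepG2 ARE-bla reporter cells, 2,000/well; 5 h settle at 37 C/5% CO2; compound pin transfer (23 nL, DMSO); 16 h at 37 C; LiveBLAzer B/G FRET substrate, 2 h RT; fluorescence intensity read.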
# [27] = qHTS assay for small molecule activators of the nuclear factor-kappa B (NF-kB) signaling pathway (AID 651749; active = well fitted activation curve with a large enough effect in the signal ratio; the % refers to the signal ratio); settings: NF-kB-bla ME-180 cells, beta-lactamase FRET ratio, 16 h; stronger effect = higher value
# Summary of the method: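 NF-kB-bla ME-180 cells, 2,000/well; 23 nL compound or DMSO pinned; 16 hr, 37C/5% CO2; beta-lactamase FRET read-out.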
# [28] = molecular target: Tumor necrosis factor (Homo sapiens) (UniProt P01375); assay: qHTS assay to identify small molecules that stimulate Tumor Necrosis Factor-alpha (TNF-alpha) secretion (AID 651757; active = well fitted curve in the direction sought with a large enough effect in the signal ratio; the % refers to the signal ratio); settings: Human cells, HTRF 665/615 ratio; series mostly up to 92.2 µM
# Chain of Tumor necrosis factor (Homo sapiens) (P01375 whole entry, looked up): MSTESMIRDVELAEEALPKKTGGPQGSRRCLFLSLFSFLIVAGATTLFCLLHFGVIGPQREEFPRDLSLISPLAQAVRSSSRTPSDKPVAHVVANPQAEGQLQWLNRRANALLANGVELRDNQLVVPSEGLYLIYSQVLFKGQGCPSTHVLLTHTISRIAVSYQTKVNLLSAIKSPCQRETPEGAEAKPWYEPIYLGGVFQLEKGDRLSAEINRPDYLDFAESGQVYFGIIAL
# Summary of the method: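 Using 3000 THP-1 cells per well, compounds and controls were applied for 17 hrs at 37 C. Detection followed with two labeled anti-TNF-alpha antibodies (cryptate donor, XL665 acceptor) for 3 hr at room temperature, measured by TR-FRET.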
# [29] = qHTS assay for environmental chemicals that activate the Aryl hydrocarbon Receptor (AhR) signaling pathway (AID 651777); settings: 1A2-DRE human hepatoma cells, luciferase, 24 h; activation: stronger effect = higher value; note: nearly all actives have a fitted effect of over 15% in size
# Summary of the method: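 Human hepatoma 1A2-DRE cells stably carrying a DRE/CYP1A2 promoter–luciferase reporter, 1,200 cells/well, exposed to compound 24 hr at 37 C. Luciferase read by One-Glo luminescence after 30 min at room temperature; increased signal marks AhR activation.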
# [30] = qHTS assay for small molecule agonists of the antioxidant response element (ARE) signaling pathway measured by Nrf2-dependant transcriptional activity (AID 720636; active = well fitted curve in the direction sought with a large enough effect in the repeat runs; an effect the other way counts as inactive or inconclusive); settings: ARE-luc HepG2, Nrf2 luciferase reporter, 16 h; series mostly up to 92.4 µM
# Summary of the method: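 ARE-luc HepG2 cells carrying an Nrf2-responsive luciferase reporter, in medium with 1% dialyzed FBS, exposed to compound for 16 hr at 37 C, 5% CO2. Luminescence read 30 min after ONE-Glo addition.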
# [31] = qHTS assay for small molecule agonists of the antioxidant response element (ARE) signaling pathway measured by Nrf2-dependant transcriptional activity - cell viability counter screen (AID 720653; active = well fitted curve in the direction sought with a large enough effect in the repeat runs; an effect the other way counts as inactive or inconclusive); settings: ARE-bla HepG2 viability, CellTiter-Glo ATP luminescence, 16 h; stronger effect = lower value
# Summary of the method: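 ARE-bla HepG2 cells treated with compounds for 16 h at 37C; this counter screen measures viability as intracellular ATP by CellTiter-Glo luminescence after 30 min at room temperature.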
# [32] = qHTS assay for cell viability of the p53RE-bla HCT-116 cell line (AID 743292); settings: p53RE-bla HCT-116 viability, ATP luminescence, 16 h; series mostly up to 95 µM
# Summary of the method: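 CellSensor p53RE-bla HCT-116 cells (4,000/well) pre-incubated 5 h at 37 C, then exposed to compounds in DMSO for 16 h at 37 C. Viability read as ATP content by CellTiter-Glo luminescence after 30 min at room temperature.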
structure (smiles),measurement,setting,value
Clc1ccc(C(c2ccccc2Cl)C(Cl)(Cl)Cl)cc1 (configuration not stated),Potency,[1],inactive
same,Potency,[2],inactive
same,Potency,[3],inactive
same,Potency,[4],inactive
same,Potency,[5],inactive
same,Potency,[6],inactive
same,Potency,[7],inactive
same,Potency,[8],inactive
same,Potency,[9],inactive
same,Potency,[10],inactive
same,Potency,[11],inactive
same,Potency,[12],inactive
same,Potency,[13],inactive
same,Potency,[14],inactive
same,Potency,[15],inactive
same,Potency,[16],inactive
same,activation,[17],1.13% (inactive)
same,outcome,[18],inactive
same,outcome,[19],inactive
same,Potency,[20],inactive
same,outcome,[21],inactive
same,outcome,[22],inactive
same,Potency,[23],inactive
same,max response,[24],5.48%
same,max response,[25],-26% (inactive)
same,Potency,[26],75 µM (active) and 61.1 µM (active)
same,activation,[27],3.52% (inactive) and 5.2% (inactive)
same,outcome,[28],inactive
same,activation,[29],-0.21% (inactive) and -0.331% (inactive)
same,Potency,[30],inactive
same,max response,[31],-11.9% (inactive) and 2.81% (inactive)
same,Potency,[32],50.1 µM (active)
